Screening data: PubChem, several laboratories
Most compounds without a hit are left out; they make up all but 6.9% or so of the library.
CSC inhib: blocks cancer stem cells. inhibition, % at 7.5 µM. 300,000 tested, 1.1% active. cancer stem cell-like cells viability, luminescence; in the data active = inhibition above about 75%; inconclusive = no clear call, values can overlap the other calls; tested in HMLE shEcad cells
MPTP block: blocks calcium-induced mitochondrial swelling | isolated mouse mitochondria, Ca2+ swelling absorbance, 30 min | inhibition, % at 10 µM | 360,000 tested, 1.4% active;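 active = inhibition of 50% or more, scaled per plate between neutral and stimulator controls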;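 note: 0% = DMSO wells given calcium and 100% = 1 mM EGTA wells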
NR3A LBD binder: modulates the human NR3A ligand-binding domain; 340,000 tested, 2.5% active; NR3A LBD differential scanning fluorimetry, Tm shift; 0% = protein alone, 100% = glycine-bound protein; Tm shift relative to glycine control, % at 25 µM; AID 1259313;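 active = melting temperature shift of at least 10% of the positive control shift, at one fixed dose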
SKKanGAS inh: SKKanGAS growth inhibition. inhibition, % at 7.5 µM. AID 1662. 300,000 tested, 1.3% active. S. pyogenes SKKanGAS, kanamycin growth, BacTiter-Glo, 6 h;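 active = mean replicate score, as percent of positive control median, at least 50; inconclusive = mean below 50 but one replicate at or above 50; inactive = mean and every replicate below 50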;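 note: strain carries kanamycin resistance gene driven by streptokinase promoter and grows in 40 µg/ml kanamycin; loss of luminescence reflects streptokinase promoter inhibition or plain growth inhibition; 0% = median of DMSO wells and 100% = positive control at its reference dose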
Mdm2 MdmX PPI: human Mdm2/MdmX binding inhibition; O15151+Q00987; SaOS-2 split-luciferase Mdm2/MdmX complementation, luminescence; inhibition, % at 8 µM; 330,000 tested, 3% active; AID 485346;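 active = inhibition of at least 50% at 8 µM in the primary screen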
Target sequence (O15151 whole entry, looked up): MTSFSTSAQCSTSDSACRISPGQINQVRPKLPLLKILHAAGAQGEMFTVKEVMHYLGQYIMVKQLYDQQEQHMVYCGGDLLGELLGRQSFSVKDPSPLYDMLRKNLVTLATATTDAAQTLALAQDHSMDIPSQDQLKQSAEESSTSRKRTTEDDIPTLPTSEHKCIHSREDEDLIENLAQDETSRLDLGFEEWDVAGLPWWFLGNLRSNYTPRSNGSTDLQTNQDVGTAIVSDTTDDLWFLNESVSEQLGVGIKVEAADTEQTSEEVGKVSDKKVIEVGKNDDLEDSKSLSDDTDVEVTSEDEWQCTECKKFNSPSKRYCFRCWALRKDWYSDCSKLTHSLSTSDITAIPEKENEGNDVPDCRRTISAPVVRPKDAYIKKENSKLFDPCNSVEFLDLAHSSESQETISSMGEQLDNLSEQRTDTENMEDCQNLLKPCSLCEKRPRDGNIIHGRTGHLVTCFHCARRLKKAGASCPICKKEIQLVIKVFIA
Target sequence (Q00987 whole entry, looked up): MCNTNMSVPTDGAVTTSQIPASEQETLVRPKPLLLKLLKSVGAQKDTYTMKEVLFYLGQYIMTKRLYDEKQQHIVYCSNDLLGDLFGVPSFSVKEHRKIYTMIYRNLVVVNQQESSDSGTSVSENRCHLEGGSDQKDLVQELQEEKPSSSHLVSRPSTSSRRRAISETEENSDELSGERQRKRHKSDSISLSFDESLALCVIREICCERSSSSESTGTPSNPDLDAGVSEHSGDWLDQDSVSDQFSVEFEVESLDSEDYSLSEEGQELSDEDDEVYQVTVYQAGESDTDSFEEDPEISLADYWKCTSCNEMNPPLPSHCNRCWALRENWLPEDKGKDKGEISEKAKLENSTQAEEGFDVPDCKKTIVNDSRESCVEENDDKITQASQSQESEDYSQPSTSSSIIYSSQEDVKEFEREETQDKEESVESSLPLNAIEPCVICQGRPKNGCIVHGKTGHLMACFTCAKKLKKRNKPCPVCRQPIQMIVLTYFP
Beta cell apopt: beta cell apoptosis inhibition; protection from apoptosis, % (no concentration beside the values); 300,000 tested, 0.8% active; AID 435005; INS-1E cytokine-induced death, ATP luminescence, 48 h; percent of positive-control rescue, neutral wells zero;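 active = Every replicate reaches about 75%, or at least half do and their mean reaches it too, limit read from the data; inconclusive = At least half of replicates reach the limit but their mean does not; inactive = Under half of replicates reach the limit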;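 note: 0% = cytokine-treated negative control wells and 100% = positive control rescue; higher means more ATP so stronger rescue from cytokine killing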
Mdm2-MdmX conf: confirmation of human Mdm2/MdmX interaction inhibitors. shares compounds with Mdm2 MdmX PPI. Mdm2-MdmX binding, luminescent assay. inhibition, % at 8 µM. 10,000 tested, 55% active; in the data active = inhibition above about 40%
FLuc counter: inhibits full-length luciferase, flagging false Mdm2/MdmX hits; inhibition, % at 8 µM; SaOS-2 full-length luciferase counterscreen, luminescence; shares compounds with Mdm2 MdmX PPI; 6,200 tested, 77% active; AID 504607;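 active = mean inhibition at 8 µM reaching about 37%, which flags the compound as non-specific, limit read from the data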;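 note: p53-null SaOS-2 cells with luciferase driven by a doxycycline-inducible promoter; compound on cells about two nights before reading with doxycycline added after day one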
Starred values were filed as active, the others as inactive; ? = inconclusive; . = no result shown; + = active, no number.

SMILES	CSC inhib	MPTP block	NR3A LBD binder	SKKanGAS inh	Mdm2 MdmX PPI	Beta cell apopt	Mdm2-MdmX conf	others
COc1ccc(/C=C/C(=O)Nc2ccc3nc4n(c(=O)c3c2)CCCC4)cc1	56	2	6	16	70*	1	3
OCCCNc1cc(-c2ccnc(Nc3cccc(Cl)c3)n2)ccn1	-10	-2	-13	-4	100*	-36	100*	FLuc counter=50*
COc1ccc(-c2ccc(F)cc2)cc1[C@H]1[C@H]2C=CC[C@@H](C)[C@@H]2C(=O)N1Cc1ccccc1	-6	3	-2	32	61*	-6	44*	FLuc counter=50*
O=C(Nc1nncs1)C1CC(=O)N(CCc2ccc(F)cc2)C1 (centres undefined)	11	-4	1	6	-26	-6	.
COc1cc(/C=C/C(=O)c2ccc3c(c2)OCCO3)cc(OC)c1OC	45	-1	-1	3	67*	-21	46*	FLuc counter=66*
Cc1cc(C)cc(NC(=O)CSc2nnc(-c3ccccc3Br)o2)c1	1	17	1	-15	9	-1	.
Cc1ccc(OC(=O)CCC(=O)Nc2ccc(C)c(C)c2)cc1	-11	3	0	-2	15	-3	.
COc1cc([N+](=O)[O-])ccc1NC(=O)CC1SC(=Nc2ccc(F)cc2)N(CCC2=CCCCC2)C1=O (centres undefined)	?	7	6	20	77*	110*	85*	FLuc counter=65*
CCOC(=O)C1(Cc2ccccc2C(F)(F)F)CCN(CC(O)CO)CC1 (centres undefined)	1	1	-1	3	14	-3	.
CC12CCC(=O)N1C(C(=O)Nc1ccc(Br)cc1Cl)CS2 (centres undefined)	-4	-1	1	45	18	.	.
Cc1cccc(-n2c(C)cc(/C=C3\C(=N)N4N=C(CC(C)C)SC4=NC3=O)c2C)c1	-4	12	-2	25	25	3	.
O=C(OCc1nc2ccsc2c(=O)[nH]1)c1cccc(S(=O)(=O)N2CCOCC2)c1	1	-2	0	-6	-11	.	.
CC1CN(C(=O)CCNC(=O)c2ccc(Br)cc2)CC(C)O1 (centres undefined)	1	-2	1	-5	14	-4	.
CCCC(=O)Nc1ccc(-c2csc(NNC(C)=O)n2)cc1	0	0	1	-3	28	1	.
COc1ccc(/C=N/NC(=O)c2nc(-c3ccccc3)n(-c3ccccc3)n2)c(O)c1	.	4	-3	5	63*	103*	66*	FLuc counter=41*
CCn1c(=O)oc2cc(NC(=O)CCl)ccc21	-12	-2	1	0	66*	2	32
CN1CCN(c2ncnc3c2cnn3-c2ccc(Cl)cc2)CC1	39	0	1	1	51*	0	60*	FLuc counter=+
C=CCNC(=O)C1CC(=O)N(c2ccc(OCC(=O)Nc3ccc(Cl)c(C(F)(F)F)c3)cc2)C1 (centres undefined)	-8	1	3	1	78*	.	12
Cc1ccc(S(=O)(=O)N2CCCCC2)cc1C(=O)N(C)CC(=O)Nc1ccc(Cl)c(C(F)(F)F)c1	42	5	6	3	55*	19	68*	FLuc counter=49*
COC(=O)[C@]1(Cc2ccccc2)N[C@H](CN(C)C(=O)c2ccc(C)cc2)[C@@H]2C(=O)N(Cc3ccccc3)C(=O)[C@@H]21	.	2	-1	.	18	.	.
CC(=O)c1cccc(OCc2cc(C(=O)NCCC3=CCCCC3)no2)c1	1	-2	3	-4	-116	1	.
CC(=O)c1c(C)[nH]c(C(=O)OCC(=O)Nc2cc(C(F)(F)F)ccc2N2CCOCC2)c1C	-5	2	-1	8	51*	7	32
CCOC(=O)c1ccc(Nc2ccc(C(C)=O)cc2)cc1	.	1	.	.	.	.	.
N=c1c(C(=O)NC2CCCCC2)cc2c(=O)n3ccccc3nc2n1CCc1ccccc1	-4	0	1	0	94*	9	97*	FLuc counter=17
O=C(NCc1cccnc1)c1cc(C2CCCCN2S(=O)(=O)c2ccc(F)cc2F)on1 (centres undefined)	.	0	.	.	.	.	.
COc1ccc(Cl)cc1NC(=O)COC(=O)CCc1cc(OC)c(OC)c(OC)c1	-4	2	-1	10	23	4	.
